Test results from PubChem BioAssay (NCI).
This is part of a sample that, as a whole, favours compounds with a hit. Of some 83,000 tested, about 20% had one in any assay.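 Negative percent growth values reflect cell death: -40 means 40% of the cells present at the start died, and -100 means all died.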 Activity calls are given as the source filed them. How the source made its calls: active means growth percent below 10; inactive means the rest.

How the values were obtained:
Experiment in all cases: NCI-60 one-dose screen, 48 h (100 = growth as untreated, 0 = no growth, -100 = all killed)
Conditions in all cases: 10 µM unless noted
NCI-H23 lung = system: NCI-H23 lung
NCI-H322M lung = system: NCI-H322M lung
NCI-H460 lung = system: NCI-H460 lung
HOP-92 NSCLC = system: HOP-92 NSCLC
NCI-H522 lung = system: NCI-H522 lung
786-0 renal = system: 786-0 renal
DU-145 prostate = system: DU-145 prostate
K-562 leukemia = system: K-562 leukemia
MALME-3M melanoma = system: MALME-3M melanoma
MDA-MB-231 breast = system: MDA-MB-231 breast
RXF 393 renal = system: RXF 393 renal
SF-268 CNS = system: SF-268 CNS
SF-295 CNS = system: SF-295 CNS
SF-539 CNS = system: SF-539 CNS
UACC-257 melanoma = system: UACC-257 melanoma
M14 melanoma = system: M14 melanoma
HCT-15 colon = system: HCT-15 colon
A549/ATCC NSCLC = system: A549/ATCC NSCLC
COLO 205 colon = system: COLO 205 colon

Measured: growth

NCCCNc1nc2ccccc2c2c(=O)c3cc(F)ccc3sc12
active: NCI-H460 lung -74.7% | HOP-92 NSCLC 8.11% | NCI-H522 lung -42.7% | 786-0 renal 1.83% | DU-145 prostate -22.8% | K-562 leukemia -50.4% | MDA-MB-231 breast -53.1% | M14 melanoma -55.5% | HCT-15 colon -49.3%
inactive: NCI-H23 lung 70% | NCI-H322M lung 41.9% | MALME-3M melanoma 76.7% | RXF 393 renal 41.9% | SF-268 CNS 34.3% | SF-295 CNS 85.9% | SF-539 CNS 55.2% | UACC-257 melanoma 68.1%

C[n+]1c2ccccc2nc2ccc(NCCO)cc21
inactive: NCI-H23 lung 90.6% | NCI-H322M lung 88.8% | NCI-H460 lung 86.8% | HOP-92 NSCLC 30.9% | NCI-H522 lung 92.2% | A549/ATCC NSCLC 86.2% | 786-0 renal 80.8% | COLO 205 colon 68.8% | DU-145 prostate 97.2% | K-562 leukemia 68.2% | MALME-3M melanoma 101% | MDA-MB-231 breast 77.2% | RXF 393 renal 83.2% | SF-268 CNS 63.7% | SF-295 CNS 98.5% | SF-539 CNS 90.8% | UACC-257 melanoma 99.2% | M14 melanoma 92.8% | HCT-15 colon 93.8%

Nc1ccccc1-c1ccc(-c2ccc(Cl)cc2)c2c1[nH]c1ccccc12
inactive: NCI-H23 lung 77% | NCI-H322M lung 64% | NCI-H460 lung 88.6% | NCI-H522 lung 73.5% | A549/ATCC NSCLC 67.9% | 786-0 renal 76.5% | COLO 205 colon 78.5% | DU-145 prostate 75.9% | K-562 leukemia 58.9% | MALME-3M melanoma 90.2% | MDA-MB-231 breast 62.2% | RXF 393 renal 53.4% | SF-268 CNS 64.8% | SF-295 CNS 88.2% | SF-539 CNS 86.3% | UACC-257 melanoma 81% | M14 melanoma 49.3% | HCT-15 colon 73.2%
active: HOP-92 NSCLC 7.99%

O=c1oc2ccc(Br)cc2c(=O)n1-c1ccc(I)cc1F
active: NCI-H23 lung 1.15% | NCI-H322M lung 4.56% | NCI-H460 lung 3.43% | HOP-92 NSCLC -16.6% | NCI-H522 lung -13.4% | A549/ATCC NSCLC 6.38% | 786-0 renal 2.68% | K-562 leukemia 5.48% | MALME-3M melanoma -28.3% | MDA-MB-231 breast -19.1% | RXF 393 renal -1.04% | SF-268 CNS 6.16% | SF-295 CNS -61.3% | SF-539 CNS 1.29% | UACC-257 melanoma -16.3% | M14 melanoma -9.72% | HCT-15 colon 1.62%
inactive: COLO 205 colon 51.2% | DU-145 prostate 13.6%

CCOc1cc(Cl)c(C(C)NC(=O)c2cccc(OC)c2)cc1OCC (centres undefined)
inactive: NCI-H322M lung 127% | NCI-H460 lung 13.6% | A549/ATCC NSCLC 17.3% | SF-268 CNS 11.3% | SF-295 CNS 111%
active: NCI-H23 lung 4.89% | HOP-92 NSCLC -46.3% | NCI-H522 lung -76.1% | 786-0 renal -74.9% | COLO 205 colon -84.8% | DU-145 prostate -21.7% | K-562 leukemia -25.7% | MALME-3M melanoma -70.4% | MDA-MB-231 breast -7.72% | RXF 393 renal -95.8% | SF-539 CNS 7.13% | UACC-257 melanoma -70.3% | M14 melanoma -46.4% | HCT-15 colon 3.34%

CN1CCN(Cc2ccc(C(=O)Nc3cncc(C#Cc4cnc5cccnn45)c3)cc2C(F)(F)F)CC1
active: K-562 leukemia 6.75%
inactive: NCI-H23 lung 47.5% | NCI-H322M lung 54.4% | NCI-H460 lung 49.2% | HOP-92 NSCLC 34.4% | A549/ATCC NSCLC 58.5% | 786-0 renal 57.2% | COLO 205 colon 39.3% | DU-145 prostate 36.1% | MALME-3M melanoma 28.3% | MDA-MB-231 breast 41% | RXF 393 renal 50.5% | SF-268 CNS 60.3% | SF-295 CNS 80.2% | SF-539 CNS 32.9% | UACC-257 melanoma 19.2% | M14 melanoma 34.4% | HCT-15 colon 38.8%

FC(F)(F)c1cccc(Nc2nc(-c3ccccc3)nc3ncccc23)c1
active: HOP-92 NSCLC -67.3% | COLO 205 colon -75% | K-562 leukemia -47.1% | MALME-3M melanoma -83.1% | RXF 393 renal -13.6% | SF-539 CNS 3.25% | UACC-257 melanoma -52.7% | M14 melanoma -86.6%
inactive: NCI-H23 lung 89.9% | NCI-H322M lung 87.8% | NCI-H460 lung 20.9% | NCI-H522 lung 72.8% | A549/ATCC NSCLC 82.3% | 786-0 renal 68% | DU-145 prostate 75.1% | MDA-MB-231 breast 44% | SF-268 CNS 13.3% | HCT-15 colon 17.6%

O=Cc1c(OCc2cnnn2CC(=O)Nc2ccc(Cl)cc2)ccc2ccccc12
inactive: NCI-H23 lung 101% | NCI-H322M lung 102% | NCI-H460 lung 104% | HOP-92 NSCLC 103% | NCI-H522 lung 89.3% | A549/ATCC NSCLC 104% | 786-0 renal 100% | COLO 205 colon 115% | DU-145 prostate 109% | K-562 leukemia 98.6% | MALME-3M melanoma 95.2% | MDA-MB-231 breast 98% | RXF 393 renal 111% | SF-268 CNS 99% | SF-295 CNS 104% | SF-539 CNS 94.5% | UACC-257 melanoma 94.6% | M14 melanoma 100% | HCT-15 colon 101%

CCCSC1=NC2C(N(CC)C(=O)N2CC)N1/N=C/C=C/c1ccccc1[N+](=O)[O-] (centres undefined)
inactive: NCI-H23 lung 46.5% | NCI-H322M lung 57.5% | HOP-92 NSCLC 102% | A549/ATCC NSCLC 35.8% | 786-0 renal 33.4% | DU-145 prostate 19.8% | MALME-3M melanoma 74.3% | MDA-MB-231 breast 22.6% | SF-268 CNS 48.1% | SF-295 CNS 12.9% | UACC-257 melanoma 70.8% | HCT-15 colon 16.1%
active: NCI-H460 lung 5.1% | COLO 205 colon 0.744% | K-562 leukemia 8.86% | RXF 393 renal 0.465% | SF-539 CNS -11.9% | M14 melanoma 1.77%

CCOc1cccc(/C=N\Nc2nc(=O)cc(C(=O)OC)s2)c1O
inactive: NCI-H23 lung 85.7% | NCI-H322M lung 54.2% | NCI-H460 lung 44% | HOP-92 NSCLC 60.1% | A549/ATCC NSCLC 63.1% | 786-0 renal 83.9% | COLO 205 colon 91.6% | DU-145 prostate 103% | K-562 leukemia 50.8% | MALME-3M melanoma 66.8% | MDA-MB-231 breast 78.7% | RXF 393 renal 97% | SF-268 CNS 76% | SF-295 CNS 57.5% | SF-539 CNS 82.6% | UACC-257 melanoma 78.2% | M14 melanoma 63.7% | HCT-15 colon 45.6%
